Experimental data from publication PMC8384837, “Expanding the binding specificity for RNA recognition by a PUF domain”.

Target: PUM1 PUF domain R1-GPK (Homo sapiens, UniProt Q14671 828-1176, S863G;R864P;Q867K)
Test: yeast three-hybrid, YBZ-1, SC-Leu-His + 0.5 mM 3-AT, 4 days
Settings: tags: N-Gal4 AD-HA kept; label: inside an RPR1-promoter hybrid RNA with tandem MS2 sites; ssRNA
Procedure, shortened: (§1)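 Pumilio-1 PUF domain libraries, randomized at the three base-contacting residues of each repeat, were co-expressed with matching RNA elements from a centromeric plasmid in strain YBZ-1, which carries a LexA–MS2 coat fusion and a HIS3 reporter. Transformants grew for four days on SC-Leu (input) or on SC-Leu-His + 0.5 mM 3-AT (selection), and the repeat regions were PCR-amplified and Illumina-sequenced. The interaction score is the log change in variant frequency from input to selection. That logarithm is base 2, with a pseudocount of 1 where a variant was absent.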

Point of comparison: “GGCUAGAACUAGUGGAUCCCCCGGCGCCCGGCGGCUCGAGCCCGGGUAAGUGUAAAUGGUCUGCAUGCCGCCGGGCGCCAUGCCUGCAGGUCGACUCUAGAAAACAUG”, binding signal 0.78 log2 enrichment (interaction score). Against it:
- GGCUAGAACUAGUGGAUCCCCCGGCGCCCGGCGGCUCGAGCCCGGGUAAGUGUAAAUCGUCUGCAUGCCGCCGGGCGCCAUGCCUGCAGGUCGACUCUAGAAAACAUG — higher, 4.33 log2 enrichment (interaction score)
- GGCUAGAACUAGUGGAUCCCCCGGCGCCCGGCGGCUCGAGCCCGGGUAAGUGUAAAUUGUCUGCAUGCCGCCGGGCGCCAUGCCUGCAGGUCGACUCUAGAAAACAUG — higher, 2.87 log2 enrichment (interaction score)

Target: PUM1 PUF domain R4-GYP (Homo sapiens, UniProt Q14671 828-1176, N971G;H972Y;Q975P)
Test: as above
Settings: tags: N-Gal4 AD-HA kept; label: inside an RPR1-promoter hybrid RNA with tandem MS2 sites; ssRNA
Procedure, shortened: as §1

Point of comparison: “GGCUAGAACUAGUGGAUCCCCCGGCGCCCGGCGGCUCGAGCCCGGGUAAGUGUAAAUAGUCUGCAUGCCGCCGGGCGCCAUGCCUGCAGGUCGACUCUAGAAAACAUG”, binding signal 5.1 log2 enrichment (interaction score). Against it:
- GGCUAGAACUAGUGGAUCCCCCGGCGCCCGGCGGCUCGAGCCCGGGUAAGUGUACAUAGUCUGCAUGCCGCCGGGCGCCAUGCCUGCAGGUCGACUCUAGAAAACAUG — higher, 5.39 log2 enrichment (interaction score)
- GGCUAGAACUAGUGGAUCCCCCGGCGCCCGGCGGCUCGAGCCCGGGUAAGUGUAUAUAGUCUGCAUGCCGCCGGGCGCCAUGCCUGCAGGUCGACUCUAGAAAACAUG — higher, 7.06 log2 enrichment (interaction score)
